The structures appear in SMILES notation. Results filed as inconclusive are left out. Where a call stands in place of a potency, no number is given. Activity calls are given as the source filed them. Calls come from the whole dose curve; as a rule, active = well fitted inhibition curve with a large enough effect; inconclusive = small, poorly fitted or top-dose-only effect; inactive = flat fitted curve, though single readings scatter.

The target of the assay is Calcium and integrin-binding protein 1 (Homo sapiens) (UniProt Q99828). Kind of assay: Primary qHTS for Identification of Calcium Integrin Binding Protein 1 (CIB1) Competitor (AID 1508620).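 Note: GST tagged CIB1 binding a fluorescein labelled alphaIIb integrin peptide tracer; top concentration of the series differs between compounds.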 The conditions noted are these: CIB1-GST / FITC-alphaIIb peptide fluorescence polarization; series mostly up to 114 µM. The method, boiled down: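 CIB1-GST (1 uM final) and compound incubated 15 min at room temperature before adding FITC-alphaIIb peptide tracer (100 nM final). Competition for binding read by fluorescence polarization (ex 480, em 540) after another 15 min at room temperature.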
Sequence of Calcium and integrin-binding protein 1 (Homo sapiens) (Q99828 whole entry, looked up): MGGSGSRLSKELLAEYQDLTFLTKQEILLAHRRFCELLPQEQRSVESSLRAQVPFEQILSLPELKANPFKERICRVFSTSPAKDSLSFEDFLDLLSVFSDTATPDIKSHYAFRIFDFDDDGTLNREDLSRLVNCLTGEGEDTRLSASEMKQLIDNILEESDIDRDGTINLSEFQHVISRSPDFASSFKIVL
A general note: In qHTS, concentration-response curves come from the screen itself.
As to `CC1=CC2/C=C(\C)CCC3OC(C)(C)OC3CCC(=O)C23C(=O)NC(CC(C)C)C3C1C` (centres undefined), the Potency result was “inactive”.

Turning to `C=C1C(=O)OC2CC3(C)C(O)C(=O)C=C(C)C3CC12` (centres undefined), the Potency result was “inactive”.

Take `CC[C@@H]1C[C@]1(NC(=O)[C@@H]1C[C@@H]2CN1C(=O)[C@H](C(C)(C)C)NC(=O)OCC(C)(C)CCCCc1cccc3c1CN(C3)C(=O)O2)C(=O)NS(=O)(=O)C1CC1`: the Potency entry is “inactive”.

Turning to `O=C(NC[C@H](O)CN1CCc2ccccc2C1)c1ccnc(NC2CCC2)c1`, the Potency result was “inactive”.

With `C[C@@H]1CN(CC(=O)N2CC(C)(C)c3ncc(Cc4ccc(F)cc4)cc32)[C@@H](CN2CCOC[C@H]2C)CN1`, the Potency entry was “inactive”.

For the compound `CC1(C)CN(C(=O)c2ccc(-c3cccc4nc(NC(=O)C5CC5)nn34)cc2)C1`, the Potency result is “inactive”.

On to `CC(=O)O[C@@H]1CC2C(C)(C)C(=O)C=C[C@]2(C)C2CC[C@@]3(C)[C@H](c4ccoc4)OC(=O)[C@H]4O[C@]43[C@@]21C` (some centres undefined), for which the Potency entry is “inactive”.

Take `C[C@@H]1O[C@@H](O[C@H]2[C@H](O[C@H]3CC[C@@]4(C)C(CC[C@]5(C)C4C=C[C@]46OC[C@@]7(CCC(C)(C)C[C@H]74)[C@@H](O[C@@H]4O[C@@H](C)[C@H](O)[C@@H](O)[C@H]4O)C[C@]65C)[C@]3(C)CO)O[C@H](CO)[C@@H](O)[C@@H]2O[C@@H]2O[C@H](CO)[C@@H](O)[C@H](O)[C@H]2O)[C@H](O)[C@H](O)[C@H]1O` (some centres undefined): the Potency entry was “inactive”.

`CC(=O)OC/C(=C/C(=O)O)CC[C@@H]1C(C=O)=CC[C@@H]2C(C)(C)CCC[C@@]12C`: the Potency entry is “inactive”.

Consider `CC(NCCCc1cccc(C(F)(F)F)c1)c1cccc2ccccc12` (centres undefined), for which the Potency entry was “inactive”.

`COc1cc2ncnc(Nc3ccc(F)c(Cl)c3)c2cc1O`: the Potency result is “inactive”.

Regarding `CCC(C)C(=O)O[C@H]1[C@H](O)[C@@]2(COC(C)=O)C(CC1(C)C)C1=CCC3[C@@]4(C)CC[C@H](O[C@@H]5O[C@H](C(=O)O)[C@@H](O)[C@H](O)[C@H]5O)[C@@](C)(CO)C4CC[C@@]3(C)[C@]1(C)C[C@@H]2O` (some centres undefined), the Potency result is “inactive”.

For the compound `COc1c(C(O)CC(C)C)ccc2c1C(=O)OCc1cc(C)cc(O)c1O2` (centres undefined), the Potency entry was “inactive”.

In the case of `COc1ccc(-c2c(C)nn3c(NCCN4CCOCC4)cc(C)nc23)cc1OC`, the Potency result is “inactive”.

In the case of `CC(=O)Nc1cccc(-c2csc(Nc3cc(C)ccn3)n2)c1`, the Potency result was “inactive”.

Take `O=C(O)CCc1nccc2c1[nH]c1ccccc12`: the Potency result was “inactive”.

As for `C=C1/C(=C/C=C2\CCC[C@]3(C)[C@@H]([C@H](C)/C=C/[C@H](O)C4CC4)CC[C@@H]23)C[C@@H](O)C[C@@H]1O`, the Potency entry is “inactive”.

Turning to `CC(C)S(=O)(=O)NC[C@@H]1CC(c2ccc(N3CCCC3)c(F)c2)=NO1`, the Potency result was “inactive”.

As to `CC(=O)OC1C(=O)C2C3OCC4=C3[C@@](C)(CC[C@@H]4O)CC[C@]2(C)[C@H]1C(C)C` (some centres undefined), the Potency result is “inactive”.

For the compound `COc1cc(C(N)=O)nc(-c2ccccn2)c1O`, the Potency result was “inactive”.

Regarding `COc1ccc(C[C@H]2COC(=O)[C@@H]2Cc2ccc(O[C@@H]3O[C@H](CO)[C@@H](O)[C@H](O)[C@H]3O)c(OC)c2)cc1OC`, the Potency result was “inactive”.

`CC(=O)O[C@@H]1C[C@]2(C)[C@@]3(CCC4[C@@]5(C)CC[C@H](O[C@@H]6O[C@H](C(=O)O)[C@@H](O)[C@H](OC7OC(CO)C(O)C(O)[C@H]7O[C@@H]7O[C@@H](C)[C@H](O)[C@@H](O)[C@H]7O[C@@H]7OC[C@](O)(CO)[C@H]7O)[C@H]6OC6OC(CO)C(O)C(O)C6O)C(C)(C)C5CC[C@]42C)OC[C@@]12CCC(C)(C)CC23` (some centres undefined): the activity change, negative = inhibition was -0.726% [at 12.4 µM] (inactive).

On to `COC(=O)c1cc2c(C(F)(F)F)cc(-c3ccccc3)cc2n1O`, for which the Potency result was “inactive”.

In the case of `COC(=O)c1ccnc(-c2cc(C(=O)Nc3ccc(C4(N)CC4)cc3)ccn2)c1`, the Potency entry was “inactive”.

Regarding `CC/C=C\CC1C(=O)C=CC1(CCCCC1CCC(=O)O1)OC(C)=O` (centres undefined), the Potency entry is “inactive”.

For the compound `C=CC1(C)CC(O)C(C(=C)C(=O)OC)C(O)C1C(=C)CO` (centres undefined), the Potency result was “inactive”.

For the compound `COC(=O)C[C@H]1C(C)(C)[C@H](OC(=O)c2ccccc2)C2CC3=C4CC(=O)O[C@@H](c5ccoc5)[C@]4(C)CCC3[C@@]1(C)C2=O` (some centres undefined), the Potency entry is “inactive”.

Regarding `O=[N+]([O-])c1ccc(Oc2ccc3c(c2)CCC(c2ccccc2)O3)nc1` (centres undefined), the Potency result is “inactive”.

As to `CC(=O)OC1CCC2(C)C(CCC3(C)C2CC=C2C4C(C)C(C)CCC4(C)CCC23C)C1(C)C(=O)O` (centres undefined), the Potency entry is “inactive”.

Turning to `C/C=C(\C)C(=O)OC1C(C)C2(O)C(C=C(CO)CC3(O)C(=O)C(C)=CC32)C2C(C)(C)C12OC(=O)C(C)C` (centres undefined), the Potency entry is “inactive”.

As for `C=CC(C)(O)CC[C@@H]1[C@@]2(C)CCCC(C)(C)C2CC[C@@]1(C)O` (some centres undefined), the Potency result was “inactive”.

Turning to `C=C1CC[C@@H]2[C@](C)(CO)[C@H](O)CC[C@@]2(C)[C@@H]1/C=C/C1=CCOC1=O`, the Potency result was “inactive”.

In the case of `CC1=CC2/C=C(\C)CCC(O)C/C=C/C(=O)OC23C(=O)NC(CC(C)C)C3C1C` (centres undefined), the Potency result is “inactive”.

Consider `C=C1CCC[C@]2(C)CC/C(=C(/CO)C(=O)OC)C[C@@H]12`, for which the Potency entry is “inactive”.

As for `COC1CC(=O)C23C(=O)NC(CC(C)C)C2C(C)C(C)=CC3/C=C(\C)CCCC1O` (centres undefined), the Potency entry is “inactive”.

For `CCCCCCCOc1cc2c(cc1/C(C)=C/c1ccc(C(=O)O)cc1)C(C)(C)CCS2(=O)=O`, the Potency entry is “inactive”.

`CCCCOc1ccc(S(=O)(=O)n2c(C)nc3ccccc32)cc1`: the Potency result is “inactive”.

Take `C=C1CCC2[C@](C)(CCC[C@@]2(C)C=O)[C@H]1CC/C(C)=C/CO` (some centres undefined): the Potency entry is “inactive”.

With `COc1cccc(CN(C(=O)CC(C)(C)C)[C@H]2C[C@H](C(=O)N3CCNCC3)N(Cc3ccc4c(c3)OCO4)C2)c1`, the Potency result was “inactive”.

These data come from PubChem BioAssay (NCATS).
